From PubChem BioAssay (NCATS) come the findings set out here.

Experiment [1] addresses Bile acid receptor (Homo sapiens) (UniProt Q96RI1). The experiment is described as follows: qHTS assay for small molecule antagonists of farnesoid X receptor signaling (AID 588526). Note: potency is the fitted concentration of half-maximal effect. An outline of the steps:
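Antagonist mode: titrated compounds tested against chenodeoxycholic acid stimulation (normalized to 50 uM CDCA and DMSO) in GeneBLAzer HEK293T cells for 16 h. Beta-lactamase read by CCF4 fluorescence; IC50 from Hill fits.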
(qHTS replaces the single test concentration by a dilution series.)

Experiment [2] deals with Glucocorticoid receptor (Homo sapiens) (UniProt P04150). Briefly: qHTS assay for small molecule agonists of glucocorticoid receptor signaling (AID 588532; active = well fitted curve in the direction sought with a large enough effect in the signal ratio, with a control signal flat; inconclusive = small, poorly fitted or top-dose-only effect, or a change in a side signal; inactive = no such curve, though single readings can be large or run the other way; the % refers to the signal ratio;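 note: 100% = dexamethasone at 0.1 µM and 0% = DMSO only wells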). The following applies: HeLa MMTV-bla, beta-lactamase ratio, agonist, 18 h; stronger effect = higher value; percent of dexamethasone control, DMSO zero. An outline of the steps: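 Cells were plated and rested 3-5 h at 37 C, compounds were added in titration and incubated 18 h, then CCF4 substrate was loaded for 2 h at RT before reading blue/green fluorescence. EC50 came from Hill-equation fitting.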
Glucocorticoid receptor (Homo sapiens), sequence (P04150 whole entry, looked up): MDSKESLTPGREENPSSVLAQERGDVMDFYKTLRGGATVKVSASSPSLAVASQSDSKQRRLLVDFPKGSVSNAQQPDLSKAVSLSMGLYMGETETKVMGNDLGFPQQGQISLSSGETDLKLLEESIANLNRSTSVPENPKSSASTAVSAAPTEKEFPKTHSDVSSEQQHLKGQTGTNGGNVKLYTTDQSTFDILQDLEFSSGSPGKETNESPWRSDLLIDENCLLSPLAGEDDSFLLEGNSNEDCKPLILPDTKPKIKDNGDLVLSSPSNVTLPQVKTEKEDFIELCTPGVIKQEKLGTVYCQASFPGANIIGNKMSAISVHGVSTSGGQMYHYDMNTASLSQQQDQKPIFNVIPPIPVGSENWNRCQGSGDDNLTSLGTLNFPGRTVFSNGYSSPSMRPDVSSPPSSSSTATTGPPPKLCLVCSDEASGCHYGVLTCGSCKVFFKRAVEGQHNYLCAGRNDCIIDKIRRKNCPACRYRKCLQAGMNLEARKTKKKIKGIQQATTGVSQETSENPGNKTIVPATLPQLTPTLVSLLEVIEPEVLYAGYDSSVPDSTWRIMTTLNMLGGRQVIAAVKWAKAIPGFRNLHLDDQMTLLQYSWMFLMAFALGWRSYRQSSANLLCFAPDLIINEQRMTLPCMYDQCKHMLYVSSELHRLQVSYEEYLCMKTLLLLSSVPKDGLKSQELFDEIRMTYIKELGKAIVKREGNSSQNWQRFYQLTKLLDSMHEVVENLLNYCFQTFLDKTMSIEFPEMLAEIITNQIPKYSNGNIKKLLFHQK

Experiment [3] in a line: qHTS assay for small molecule antagonists of peroxisome proliferator-activated receptor delta signaling (AID 588535; active = well fitted inhibition curve with a large enough effect in the signal ratio, with a control signal flat, not every such curve was filed as active; inconclusive = small, poorly fitted or top-dose-only effect, or effect the other way, or a change in a side signal; inactive = no such curve, though single readings can be large or run the other way; the % refers to the signal ratio;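 for max response: cells co-treated with a PPAR-delta agonist as stimulator during compound exposure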). As to conditions: HEK293T PPARd-UAS-bla, beta-lactamase FRET ratio, 18 h; 460 nm channel. Put shortly: (§1)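 Antagonist-mode beta-lactamase reporter (GeneBLAzer PPAR-delta-UAS-bla) in HEK293T cells, 2% charcoal/dextran FBS, 4000 cells/well. Compound titrations, 18 h at 37 C; CCF4 ratio read, IC50 and efficacy from Hill fits.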

The target of experiment [4] is Peroxisome proliferator-activated receptor delta (Homo sapiens) (UniProt Q03181). The description is as above. Put shortly:
as §1

Experiment [5] concerns the target Peroxisome proliferator-activated receptor gamma (Homo sapiens) (UniProt P37231). The experiment is described as follows: qHTS assay for small molecule agonists of peroxisome proliferator-activated receptor gamma signaling (AID 588536; active = well fitted curve in the direction sought with a large enough effect in the signal ratio, with a control signal flat, not every such curve was filed as active; inconclusive = small, poorly fitted or top-dose-only effect, or effect the other way, or a change in a side signal; inactive = no such curve, though single readings can be large or run the other way; the % refers to the signal ratio;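 note: 0% = DMSO basal wells and 100% = rosiglitazone at 2 µM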). Put shortly:
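HEK293 UAS-bla reporter line, 1% charcoal/dextran FBS; titration, 16 h, 37 C; CCF4 loading 2 h RT; fluorescence 460/530 nm. Normalized to rosiglitazone 2 uM = 100%, DMSO = 0%.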

The target in experiment [6] is Vitamin D3 receptor (Homo sapiens) (UniProt P11473). The experiment is described as follows: qHTS assay for small molecule antagonists of vitamin D receptor signaling (AID 588541).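 Note: receptor activated by calcitriol during compound treatment; % is set by controls: 0 for no effect and ±100 for the full control effect.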 An outline of the steps: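 VDR-UAS-bla HEK293T cells in 2% charcoal-stripped FBS were stimulated with 1-alpha,25-dihydroxyvitamin D3 (3 nM final) plus compound for 16 h at 37 C. The beta-lactamase CCF4 readout was normalized to 50 nM agonist and DMSO, and Hill fits gave IC50.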
Vitamin D3 receptor (Homo sapiens), sequence (P11473 whole entry, looked up): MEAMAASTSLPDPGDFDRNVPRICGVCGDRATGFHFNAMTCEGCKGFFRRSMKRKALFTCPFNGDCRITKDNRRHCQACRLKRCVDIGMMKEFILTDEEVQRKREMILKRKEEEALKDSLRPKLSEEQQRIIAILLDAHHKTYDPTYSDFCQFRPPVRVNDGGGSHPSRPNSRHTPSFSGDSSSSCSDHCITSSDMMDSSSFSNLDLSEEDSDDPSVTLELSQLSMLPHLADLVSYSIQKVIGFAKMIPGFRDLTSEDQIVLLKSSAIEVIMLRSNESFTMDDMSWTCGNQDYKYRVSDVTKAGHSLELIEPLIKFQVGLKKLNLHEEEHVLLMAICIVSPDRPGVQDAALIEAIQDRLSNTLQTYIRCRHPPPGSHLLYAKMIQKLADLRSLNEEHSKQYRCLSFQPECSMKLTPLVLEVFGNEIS

Experiment [7] can be described thus: qHTS assay for small molecule agonists of retinoid X receptor alpha signaling (AID 588544).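 For activation: 0% = DMSO basal wells and 100% = reference agonist.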 The following applies: HEK293T RXRa-UAS-bla, beta-lactamase reporter, 18 h; 530 nm emission.
The target in experiment [8] is Retinoic acid receptor RXR-alpha (Homo sapiens) (UniProt P19793). Described as above.
Retinoic acid receptor RXR-alpha (Homo sapiens), sequence (P19793 whole entry, looked up): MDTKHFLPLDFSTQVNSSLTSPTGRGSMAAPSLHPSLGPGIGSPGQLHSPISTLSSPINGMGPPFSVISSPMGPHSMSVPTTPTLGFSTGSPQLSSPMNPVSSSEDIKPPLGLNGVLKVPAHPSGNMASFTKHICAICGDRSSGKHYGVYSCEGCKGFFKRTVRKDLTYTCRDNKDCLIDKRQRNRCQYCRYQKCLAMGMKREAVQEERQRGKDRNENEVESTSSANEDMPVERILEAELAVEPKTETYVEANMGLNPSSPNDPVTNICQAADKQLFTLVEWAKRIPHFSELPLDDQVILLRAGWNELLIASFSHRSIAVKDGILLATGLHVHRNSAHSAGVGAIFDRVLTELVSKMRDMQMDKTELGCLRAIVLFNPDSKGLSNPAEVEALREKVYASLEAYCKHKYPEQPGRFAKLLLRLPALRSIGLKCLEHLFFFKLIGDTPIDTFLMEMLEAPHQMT
Experiment [9] in a line: qHTS assay for small molecule antagonists of retinoid X receptor alpha signaling (AID 588546; active = well fitted inhibition curve with a large enough effect in the signal ratio, with a control signal flat, not every such curve was filed as active; inconclusive = small, poorly fitted or top-dose-only effect, or effect the other way, or a change in a side signal; inactive = no such curve, though single readings can be large or run the other way; the % refers to the signal ratio;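 note: cells stimulated with 9-cis-retinoic acid as agonist; % is set by controls: 0 for no effect and ±100 for the full control effect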). As to conditions: HEK293T RXRa-UAS-bla, beta-lactamase ratio, antagonist mode; measured here: W530 green channel, cytotoxicity proxy. Put shortly:
(§2)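 Beta-lactamase reporter inhibition, read as CCF4 fluorescence ratio (ex 405, em 460/530 nm) after 2 h at RT. HEK293T UAS-bla cells, 2500/well, were stimulated with 9-cis-RA at 500 or 100 nM final alongside test compound for 18 h at 37 C.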

Experiment [10] has as its target Retinoic acid receptor RXR-alpha (Homo sapiens) (UniProt P19793). The experiment is described as above. As to conditions: HEK293T RXRa-UAS-bla, beta-lactamase ratio, antagonist mode. An outline of the steps: as §2
Experiment [11] deals with Thyroid hormone receptor beta (Homo sapiens) (UniProt P10828). Briefly: qHTS assay for small molecule antagonists of thyroid hormone receptor beta signaling (AID 588547; active = well fitted inhibition curve with a large enough effect in the signal ratio, with a control signal flat, not every such curve was filed as active; inconclusive = small, poorly fitted or top-dose-only effect, or effect the other way, or a change in a side signal; the % refers to the signal ratio;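 note: cells stimulated with 0.4 nM T3 agonist during compound exposure; % is set by controls: 0 for no effect and ±100 for the full control effect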). The following applies: TR-UAS-bla HEK293, beta-lactamase ratio, antagonist mode, 18 h. An outline of the steps: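 TR-UAS-bla GripTite HEK293 cells in 2% charcoal/dextran FBS medium; compounds 0.59 nM to 92 uM with T3 at 0.4nM final, 18 h at 37 C. Beta-lactamase read by CCF4 fluorescence (460/530 nm); Hill fits gave IC50 and efficacy.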
Thyroid hormone receptor beta (Homo sapiens), sequence (P10828 whole entry, looked up): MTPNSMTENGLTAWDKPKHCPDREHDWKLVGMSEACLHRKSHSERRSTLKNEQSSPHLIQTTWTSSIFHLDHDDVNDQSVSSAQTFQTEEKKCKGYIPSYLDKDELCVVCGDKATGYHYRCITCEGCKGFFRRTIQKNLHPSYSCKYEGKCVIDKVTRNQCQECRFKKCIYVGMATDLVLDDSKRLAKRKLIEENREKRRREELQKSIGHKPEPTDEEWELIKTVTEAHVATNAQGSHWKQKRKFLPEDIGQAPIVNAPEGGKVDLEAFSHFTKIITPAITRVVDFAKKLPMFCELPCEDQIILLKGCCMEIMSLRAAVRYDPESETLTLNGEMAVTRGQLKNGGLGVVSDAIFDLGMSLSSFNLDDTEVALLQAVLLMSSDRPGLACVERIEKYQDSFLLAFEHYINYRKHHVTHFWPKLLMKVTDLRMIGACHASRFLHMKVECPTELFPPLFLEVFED

A short description of experiment [12]: qHTS assay for small molecule agonists of the antioxidant response element (ARE) signaling pathway (AID 651741; active = well fitted activation curve with a large enough effect in the signal ratio; inconclusive = small, poorly fitted or top-dose-only effect, or effect the other way, or a change in a side signal; the % refers to the signal ratio; note: potency is the fitted concentration of half-maximal effect; for activation: % of control where 0% means no effect). An outline of the steps: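 CellSensor ARE-bla HepG2 cells (2,000/well) carrying ARE-driven beta-lactamase, exposed 16 h at 37 C. LiveBLAzer B/G FRET substrate added for 2 h at room temperature; fluorescence intensity read.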
Experiment [13] is described as follows: qHTS assay for small molecule activators of the nuclear factor-kappa B (NF-kB) signaling pathway (AID 651749; active = well fitted activation curve with a large enough effect in the signal ratio; inconclusive = small, poorly fitted or top-dose-only effect, or a change in a side signal; the % refers to the signal ratio; note: % of control where 0% means no effect). The following applies: NF-kB-bla ME-180 cells, beta-lactamase FRET ratio, 16 h; stronger effect = higher value. An outline of the steps: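 NF-kB-bla ME-180 cells carrying a beta-lactamase reporter under an NF-kB response element, 2,000 cells/well, exposed to compound for 16 hr at 37C; FRET-based beta-lactamase fluorescence read-out of pathway activation.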

Experiment [14] can be described thus: qHTS assay for small molecule activators of the p53 signaling pathway (AID 651743; active = well fitted activation curve with a large enough effect in the signal ratio, not every such curve was filed as active; inconclusive = small, poorly fitted or top-dose-only effect, or a change in a side signal; the % refers to the signal ratio; note: potency is the fitted concentration of half-maximal effect; for activation: % of control where 0% means no effect). The following applies: HCT-116 p53RE-bla, beta-lactamase FRET ratio, 16 h; activation: stronger effect = higher value. An outline of the steps:
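p53RE-bla HCT-116 cells carrying a beta-lactamase reporter under p53 response elements were exposed to compounds for 16 hours at 37 C. Reporter activity read as fluorescence after 2 hours at room temperature with LiveBLAzer B/G FRET substrate.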

Experiment [15] addresses Estrogen receptor (Homo sapiens) (UniProt P03372). Briefly: qHTS assay for small molecule antagonists of estrogen receptor alpha signaling (AID 588513; active = well fitted curve in the direction sought with a large enough effect in the signal ratio, with a control signal flat, not every such curve was filed as active; inconclusive = small, poorly fitted or top-dose-only effect, or effect the other way, or a change in a side signal; inactive = no such curve, though single readings can be large or run the other way; the % refers to the signal ratio; note: potency is the fitted concentration of half-maximal effect; for activity, negative = inhibition: % is set by controls: 0 for no effect and ±100 for the full control effect). An outline of the steps: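 Cells were plated at 5000/well and incubated 4 h at 37 C. Compounds were added as 1:2 dilution series, duplicates. 17-beta-estradiol (0.5nM final) was added for 18 h before CCF4 detection.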
Experiment [16] has the same target. The experiment is described as follows: qHTS assay for small molecule agonists of estrogen receptor alpha signaling (AID 588514).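 Note: 0% = vehicle only and 100% = reference agonist; nearly all actives have a fitted effect of over 70% in size.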 An outline of the steps: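 ER-alpha-UAS-bla GripTite HEK293 cells, 5000/well in 2% charcoal/dextran-stripped FBS medium, treated with compound titrations 18 h at 37 C. CCF4 beta-lactamase read by fluorescence after 2 h RT; normalised to 20 nM 17-beta-estradiol (100%) and DMSO (0%), Hill fit for EC50 and efficacy.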

Experiment [17] is described as follows: qHTS assay to identify small molecules that stimulate interleukin-8 (IL-8) secretion (AID 651758; active = well fitted activation curve with a large enough effect in the signal ratio; inconclusive = small, poorly fitted or top-dose-only effect, or effect the other way, or a change in a side signal; the % refers to the signal ratio; note: 0% is about no effect). An outline of the steps:
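THP-1 cells (2000/well) exposed to compound 16 h at 37 C; secreted IL-8 then detected by HTRF with cryptate- and XL665-labelled anti-IL-8 antibody pair after 1-3 h at room temperature.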

Experiment [18] can be described thus: qHTS profiling for inhibitors of Plasmodium falciparum proliferation (AID 504749; active = well fitted inhibition curve with a large enough effect; inconclusive = small, poorly fitted or top-dose-only effect;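 note: 0% = DMSO vehicle and full inhibition = artemisinin control; nearly all actives have a fitted effect of over 60% in size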). As to conditions: P. falciparum in erythrocytes, SYBR Green DNA, 72 h, at 28.7 µM (top of the series). Put shortly: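 P. falciparum-infected erythrocytes (0.3% parasitemia, 2.5% hematocrit) incubated with compound 72 h at 37 C, 5% CO2. Parasite DNA detected by SYBR Green after lysis, overnight at room temperature; normalised to 0.29 uM artemisinin and DMSO.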

The target of experiment [19] is Glucocorticoid receptor (Homo sapiens) (UniProt P04150). Briefly: qHTS assay for small molecule antagonists of glucocorticoid receptor signaling (AID 588533; active = well fitted inhibition curve with a large enough effect in the signal ratio, with a control signal flat, not every such curve was filed as active; inconclusive = small, poorly fitted or top-dose-only effect, or effect the other way, or a change in a side signal; the % refers to the signal ratio; note: potency is the fitted concentration of half-maximal effect). Put shortly: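 Antagonist-mode qHTS: compound titrations added to GRE-bla HeLa cells, then dexamethasone 2 nM final; 18 h, 37 C. CCF4 FRET fluorescence normalized to dexamethasone and DMSO; IC50 from Hill fit.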

Experiment [20] addresses Peroxisome proliferator-activated receptor gamma (Homo sapiens) (UniProt P37231). Briefly: qHTS assay for small molecule antagonists of peroxisome proliferator-activated receptor gamma signaling (AID 588537; active = well fitted inhibition curve with a large enough effect in the signal ratio, with a control signal flat, not every such curve was filed as active; inconclusive = small, poorly fitted or top-dose-only effect, or effect the other way, or a change in a side signal; the % refers to the signal ratio; note: potency is the fitted concentration of half-maximal effect;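 for activity, negative = inhibition: reporter cells co-stimulated with 50 nM rosiglitazone agonist during compound treatment; % of control where 0% means no effect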). Put shortly: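 PPARγ-UAS-bla HEK293 cells (3000/well) in 1% charcoal/dextran-stripped FBS are treated with compound, then stimulated with 50 nM rosiglitazone for 16 h at 37 °C. Read-out is CCF4 β-lactamase fluorescence after 2 h at RT. IC50 comes from Hill fits normalised to rosiglitazone and DMSO.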

Molecules are shown by their SMILES. Several values for one entry are separate records, joined by “and”; a condition that tells them apart may be missing. Equal entries are not always repeated. Activity calls are given as the source filed them. Unless noted, calls come from the whole dose curve.

Peroxisome proliferator-activated receptor delta (Homo sapiens), sequence (Q03181 whole entry, looked up): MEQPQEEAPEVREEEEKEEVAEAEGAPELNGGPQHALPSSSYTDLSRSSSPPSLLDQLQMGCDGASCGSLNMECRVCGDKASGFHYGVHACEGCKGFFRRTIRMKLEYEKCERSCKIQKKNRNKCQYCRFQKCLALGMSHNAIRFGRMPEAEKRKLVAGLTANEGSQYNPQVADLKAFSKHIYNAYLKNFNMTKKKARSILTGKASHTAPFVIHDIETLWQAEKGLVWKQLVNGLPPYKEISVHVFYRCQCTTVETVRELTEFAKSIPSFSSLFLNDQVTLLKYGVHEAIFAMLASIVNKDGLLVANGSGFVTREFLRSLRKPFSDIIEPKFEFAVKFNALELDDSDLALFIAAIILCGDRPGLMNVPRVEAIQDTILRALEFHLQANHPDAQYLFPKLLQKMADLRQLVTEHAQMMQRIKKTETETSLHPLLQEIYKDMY
Peroxisome proliferator-activated receptor gamma (Homo sapiens), sequence (P37231 whole entry, looked up): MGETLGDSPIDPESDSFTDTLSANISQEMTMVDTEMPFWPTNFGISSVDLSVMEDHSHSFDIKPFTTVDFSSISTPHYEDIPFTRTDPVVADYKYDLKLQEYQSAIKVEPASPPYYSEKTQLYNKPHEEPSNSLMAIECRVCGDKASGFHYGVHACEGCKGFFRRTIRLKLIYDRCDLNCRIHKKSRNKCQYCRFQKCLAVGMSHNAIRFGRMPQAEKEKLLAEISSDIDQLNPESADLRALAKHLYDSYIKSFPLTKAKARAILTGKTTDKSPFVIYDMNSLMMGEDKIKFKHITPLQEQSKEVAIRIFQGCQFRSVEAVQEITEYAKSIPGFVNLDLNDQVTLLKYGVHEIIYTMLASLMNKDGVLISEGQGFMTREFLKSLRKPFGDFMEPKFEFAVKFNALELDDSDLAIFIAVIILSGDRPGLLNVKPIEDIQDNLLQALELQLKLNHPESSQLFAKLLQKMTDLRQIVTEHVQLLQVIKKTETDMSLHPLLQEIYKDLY
Estrogen receptor (Homo sapiens), sequence (P03372 whole entry, looked up): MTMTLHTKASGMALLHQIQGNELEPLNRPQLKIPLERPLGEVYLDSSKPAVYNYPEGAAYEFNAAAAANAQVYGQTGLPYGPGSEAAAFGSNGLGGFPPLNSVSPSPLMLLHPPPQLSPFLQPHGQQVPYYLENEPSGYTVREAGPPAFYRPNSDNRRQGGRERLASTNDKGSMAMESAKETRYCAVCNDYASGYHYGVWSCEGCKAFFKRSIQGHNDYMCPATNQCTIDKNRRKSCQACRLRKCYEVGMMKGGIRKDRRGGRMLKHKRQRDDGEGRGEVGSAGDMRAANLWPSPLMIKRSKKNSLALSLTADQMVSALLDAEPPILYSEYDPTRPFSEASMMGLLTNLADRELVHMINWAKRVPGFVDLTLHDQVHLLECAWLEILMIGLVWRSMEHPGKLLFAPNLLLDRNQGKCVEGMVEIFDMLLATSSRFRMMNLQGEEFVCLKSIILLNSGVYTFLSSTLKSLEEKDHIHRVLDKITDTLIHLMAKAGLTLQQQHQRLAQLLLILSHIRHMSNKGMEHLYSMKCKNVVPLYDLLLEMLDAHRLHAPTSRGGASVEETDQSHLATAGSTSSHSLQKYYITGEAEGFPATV
Bile acid receptor (Homo sapiens), sequence (Q96RI1 whole entry, looked up): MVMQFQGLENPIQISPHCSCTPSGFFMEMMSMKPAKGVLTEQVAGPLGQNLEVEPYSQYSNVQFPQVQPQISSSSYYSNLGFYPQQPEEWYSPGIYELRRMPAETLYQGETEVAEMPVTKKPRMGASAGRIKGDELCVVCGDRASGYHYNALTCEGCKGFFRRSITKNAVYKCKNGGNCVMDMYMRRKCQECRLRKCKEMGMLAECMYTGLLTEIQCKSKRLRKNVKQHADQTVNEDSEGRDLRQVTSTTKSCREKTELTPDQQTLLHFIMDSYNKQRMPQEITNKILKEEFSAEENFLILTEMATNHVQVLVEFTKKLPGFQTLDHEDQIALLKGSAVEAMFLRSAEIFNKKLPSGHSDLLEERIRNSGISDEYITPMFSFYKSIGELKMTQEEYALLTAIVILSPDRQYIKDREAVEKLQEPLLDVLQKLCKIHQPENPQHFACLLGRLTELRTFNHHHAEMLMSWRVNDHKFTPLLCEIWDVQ

As for `CCCCCC/C(C=O)=C\c1ccccc1`, the Potency result in experiment [1], in experiment [6] and in experiment [12] was “inactive” in each case. Besides, the results for the activation in experiment [2] and in [13] were -2.77% (inactive) and -0.556% (inactive), respectively. Besides, the max response in experiment [3] was 24.4%; in [7], 3.46%; in experiment [9], 10.6%; in experiment [10], 9.05% (inactive). For the same molecule, the molecule was called inactive in experiment [4], in experiment [5] and in experiment [8]. Further, the activity change % (negative = inhibition) in experiment [11] was 8.8% (inactive).

Consider `C=CC(=O)OCC(CO)(COC(=O)C=C)COC(=O)C=C`, for which the activation in [2] was -3.48% (inactive) and -11.6% (inactive).

For the molecule `O=C(/C=C/c1ccc(O)c(O)c1)OC1C[C@](O)(C(=O)O)C[C@@H](O)[C@H]1O` (stereo partly drawn), the activation in [2] was 6.81% (inactive) and -6.91% (inactive); in experiment [14], -1.07% (inactive) and -1.86% (inactive). The max response in experiment [3] is 3.46% and 31.4%; in experiment [7] it was 6.31% and 0.0385%; in experiment [9], -7.31% and 4.34%; in experiment [10], -11.4% (inactive) and -2.14% (inactive). In addition, the result in [4] and in [8] was inactive. For the same molecule, in experiment [11], the activity change % (negative = inhibition) is -9.6% (inactive) and 0.221% (inactive).

`CCCCCCCC[N+](CCCCCCCC)(CCCCCCCC)CCCCCCCC`: the Potency entry in experiment [6] was “inactive”. In addition, the Potency in [12] is 8.41 µM (active).

With `CN1[C@H]2CC(OC(=O)[C@H](CO)c3ccccc3)C[C@H]1[C@H]1O[C@H]12` (stereo partly drawn), the Potency entry in [15], in [6] and in [12] was “inactive” in each case. Further, the call in experiment [16], in experiment [4], in [5], in experiment [8] and in [17] was inactive. In addition, the max response in [3] was -6.66% and 15.5%; in [7], 3.87% and -2.7%; in experiment [9] it was -12.3% and -10.2%; in experiment [10] it was -1.24% (inactive) and 3.3% (inactive). Besides, in [11], the activity change % (negative = inhibition) is -22.7% (inactive) and -1.59% (inactive). Moreover, the activation in experiment [14] was -1.86% (inactive) and -3.02% (inactive). The activity, negative = inhibition in [18] (parasite line A) was 1.25% (inactive); in [18] (parasite line B), -7.4% (inactive).

As to `O=C(OCC(COC(=O)c1ccccc1)(COC(=O)c1ccccc1)COC(=O)c1ccccc1)c1ccccc1`, the outcome in experiment [17] was inactive.

Consider `Cc1cccc(O)c1C`, for which the Potency result in experiment [15], in experiment [1], in [19], in [20] and in experiment [6] was “inactive” each time. Also, the outcome in [16], in [4], in [5] and in [8] was inactive. The activation in experiment [2] was 5.02% (inactive); in [14], -2.61% (inactive). Besides, the max response is -7.79% in [3], -18.7% in [7], 10.3% in experiment [9] and 20.3% (inactive) in experiment [10]. Further, the activity change % (negative = inhibition) in experiment [11] was 4.76% (inactive).

`Cc1cc(O)c(C(C)(C)C)cc1Sc1cc(C(C)(C)C)c(O)cc1C`: the Potency in experiment [15] is 12.6 µM [inconclusive] (active); in experiment [1] it was 22.4 µM (active); in [20], 39.8 µM (active) and 25.1 µM (active). The outcome in [16] was inactive. In addition, the activation in [2] was 26% (inactive).

For the molecule `c1cc(OCC2CO2)cc(OCC2CO2)c1` (stereo not drawn), the result in [16] was inactive. Besides, in experiment [2], the activation was 4.18% (inactive) and -8.77% (inactive).

In the case of `C=CC(=O)OCCOCCOC(=O)C=C`, the figures for the Potency in experiment [15], in [19] and in [12] were 35.5 µM [inconclusive] (active), 44.7 µM (active) and 47.3 µM (active), respectively. In addition, the activation in experiment [14] was 2.89% (inactive).

Consider `Oc1ccc2cc(SSc3ccc4cc(O)ccc4c3)ccc2c1`, for which the Potency in experiment [12] is 13.3 µM (active). Also, the activation in experiment [13] was 0.682% (inactive).

As for `CN(C)c1ccc(C2(c3ccc(N(C)C)cc3)OC(=O)c3cc(N(C)C)ccc32)cc1`, the Potency entry in experiment [15], in [20] and in experiment [6] was “inactive” each time. For the same molecule, the max response in [3] was -30.7%; in experiment [9], -30.3%; in [10], 32.7% (inactive). In addition, the molecule was called inactive in experiment [4] and in [5]. Moreover, the activity change % (negative = inhibition) in experiment [11] was 12.5% (inactive). In addition, the Potency in experiment [14] is 50.1 µM (active).

Regarding `CNc1ccc(O)cc1`, in [12], the Potency is 13.3 µM (active). The activation in experiment [14] is -13.4% (inactive); in experiment [13], -0.994% (inactive).

As to `c1ccc2c(c1)ccc1cc3c(ccc4ccccc43)cc12`, the Potency result in experiment [15] and in [1] was “inactive” each time. Further, the max response in [7] was -11.8%. Besides, in experiment [8], the molecule was classed as inactive.
